PGK inhibitor = inhibitors of T. brucei phosphoglycerate kinase | PGK/GAPDH coupled, Kinase-Glo luminescence, 60 min | Potency, µM (top dose mostly 57.5 µM), most hits filed as inhibitors | actives 0.043% (n = 380,000) | AID 602233; further: nearly all actives have a fitted effect of over 60% in size
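Recombinant glycosomal PGK reaction used 1,3-bisphosphoglycerate generated in-well by GAPDH (100nM final) in 100mM TEA pH 7.6, 5mM MgCl2, 0.01% Tween-20. After 60 minutes at room temperature, ATP was read by Kinase-Glo Plus luminescence end-point.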
GLP1R inv ag = GLP-1 receptor (human) inverse agonism; actives 1.6% (n = 410,000); P43220; Potency, µM (top dose mostly 38.3 µM), hits mostly inhibitors; HEK293 GLP-1R CRE-luciferase, luminescence, 24 h; GLP-1R form is constitutively active; further: nearly all actives have a fitted effect of over 55% in size
Target sequence (P43220 whole entry, looked up): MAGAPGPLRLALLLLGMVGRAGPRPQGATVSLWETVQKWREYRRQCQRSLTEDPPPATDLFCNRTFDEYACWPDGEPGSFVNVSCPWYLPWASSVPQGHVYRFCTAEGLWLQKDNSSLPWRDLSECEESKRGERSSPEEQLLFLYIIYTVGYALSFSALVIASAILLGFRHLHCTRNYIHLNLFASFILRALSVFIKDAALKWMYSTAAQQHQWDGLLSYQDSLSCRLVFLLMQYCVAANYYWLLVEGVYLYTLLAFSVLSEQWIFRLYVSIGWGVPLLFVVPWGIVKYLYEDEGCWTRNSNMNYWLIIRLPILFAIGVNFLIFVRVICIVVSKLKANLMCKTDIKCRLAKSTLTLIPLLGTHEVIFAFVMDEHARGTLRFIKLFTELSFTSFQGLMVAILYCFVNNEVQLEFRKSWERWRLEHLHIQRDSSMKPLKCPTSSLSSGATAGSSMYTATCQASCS
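Luminescence readout: a drop in cAMP-driven luciferase signal flags inverse agonism at a constitutively active GLP-1R stably expressed in HEK293. Compound exposure lasted 24 hr at 37 deg C, 5% CO2.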
GLP1R cytotox = cytotoxic in the GLP-1 receptor inverse agonist counter-screen; HEK293 cAMP-luciferase reporter cells, luminescence, 24 h; Potency, µM (titrated, usually from 38.3 µM), actives largely listed as inhibitors; actives 0.13% (n = 410,000);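 further: loss of luciferase light is scored as toxicity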
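A 23 nL compound transfer followed 12 hours of cell culture at 37 deg C; exposure then lasted 24 hr. Luciferase assay detection reagent was dispensed and plates read for luminescence after a 12 min room-temperature wait.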
GLP1R ag = GLP-1 receptor (human) agonism. P43220. HEK293 GLP-1R CRE-luciferase, luminescence, 4-6 h; cells express a hypersensitive GLP-1R form. AID 624172. Potency, µM (top dose mostly 45.6 µM), actives largely listed as activators. actives 0.007% (n = 380,000)
Tb PFK block = inhibitors of T. brucei phosphofructokinase; O15648; T. brucei PFK, ADP-Glo luminescence; Potency, µM (series often up to 57.5 µM), most hits filed as inhibitors; actives 0.17% (n = 330,000); AID 485367; further: nearly all actives have a fitted effect of over 60% in size
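1.25 nM PFK with 0.5 mM F6P and 0.1 mM ATP in 0.1 M TEA pH 8.0, 5 mM MgCl2, incubated 45 min at room temperature; ADP measured by ADP-Glo luminescence; compounds titrated up to 57 uM.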
Pin1 inhibitor = human Pin1 inhibition. Pin1 FP peptide displacement, HiFluor488, 10 min. Potency, µM (doses to about 115 µM), most hits filed as inhibitors. actives 0.009% (n = 390,000). AID 504891. Q13526; active means well fitted inhibition curve with a large enough effect in the polarisation, with a control signal flat, not every such curve was filed as active; inconclusive means small, poorly fitted or top-dose-only effect, or effect the other way, or a change in a side signal; inactive means no such curve, though single readings can be large or run the other way; the % refers to the polarisation
Target sequence (Q13526 whole entry, looked up): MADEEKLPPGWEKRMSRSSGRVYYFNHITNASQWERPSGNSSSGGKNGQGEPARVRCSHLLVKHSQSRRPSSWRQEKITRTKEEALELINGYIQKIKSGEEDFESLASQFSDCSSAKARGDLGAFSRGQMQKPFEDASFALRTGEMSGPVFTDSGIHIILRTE
Large screens that a line does not name were inactive. Rows were chosen to be rich in hits. Some 1.8% of all compounds tested hit in one or more screens of this group. Unless noted, the call rests on the fitted dose curve; in most records, active means well fitted curve in the direction sought with a large enough effect; inconclusive means small, poorly fitted or top-dose-only effect, or another doubt; inactive means no such curve, though single readings can be large; an effect the other way counts as inactive or inconclusive.

CCCCCC(=O)Nc1ccccc1N1CCOCC1	none
CCc1ccccc1NC(=O)Nc1cccn(Cc2ccccc2F)c1=O	GLP1R inv ag 10µM
CNC(=S)N(CCc1c(C)[nH]c2ccc(C)cc12)Cc1ccco1	GLP1R inv ag 10µM
Cc1ccccc1-c1noc(-c2ccc(N3CCC(C)CC3)c([N+](=O)[O-])c2)n1	none (no result: GLP1R ag, Tb PFK block)
CC1(C)CC2CC(C)(CN2C(=O)NC(=O)c2ccccc2)C1 (stereo not given)	none
O=[N+]([O-])c1ccc(S(=O)(=O)c2ccccc2)nc1	GLP1R inv ag inconclusive
CCCn1c(C2CCCN2c2nc(-c3cccc(Br)c3)cs2)nc2ccccc21 (stereo not given)	GLP1R inv ag inconclusive, GLP1R cytotox 4.5µM
Cc1ccc2nc(-c3ccc(NC(=O)Cc4cccs4)cc3)[nH]c2c1	GLP1R cytotox inconclusive
Cc1cc2c(s1)c1cnn(Cc3cc(OC(F)(F)F)ccc3F)c(=O)c1n2C	none (no result: PGK inhibitor, GLP1R inv ag, GLP1R cytotox, GLP1R ag, Tb PFK block)
CC1CCc2onc(C(=O)N3CCN(c4cccc(C(F)(F)F)c4)CC3)c2C1 (stereo not given)	Pin1 inhibitor inconclusive (no result: GLP1R ag, Tb PFK block)
Cc1cc(C)n(Cc2ccc(C(=O)O)cc2)n1	none
COc1cc(CN2CCCC(C(=O)c3ccc4c5c(cccc35)CC4)C2)cc(OC)c1O (stereo not given)	GLP1R inv ag 11µM
NCCNC[C@@H]1COC2(CCCCCCCCCCC2)O1	GLP1R inv ag 5µM
CN(CC(=O)NCC(=O)Nc1ccc(F)cc1)CC(=O)Nc1ccc(Cl)c(C(F)(F)F)c1	GLP1R inv ag inconclusive, Pin1 inhibitor inconclusive (no result: Tb PFK block)
Cc1ccc(-n2c(-c3ccc(Br)cc3)nc3c(cnn3-c3ccccc3)c2=O)cc1	none (no result: GLP1R ag, Tb PFK block)
Cc1cccc(C)c1OCC(=O)N1CC2(C)CC1CC(C)(C)C2 (stereo not given)	GLP1R inv ag inconclusive
CCN1CCN(c2nc(C)nc3c2sc(=S)n3C)CC1	Tb PFK block 19µM
O=S(=O)(NC(=NCc1ccccc1)c1ccc(F)cc1)c1ccc(Cl)cc1	GLP1R inv ag 11.2µM
O=C1CCc2cc([S+](=O)([O-])Nc3ccc(N[S+](=O)([O-])c4ccc5c(c4)CCC(=O)N5)cc3)ccc2N1	none (no result: PGK inhibitor, GLP1R inv ag, GLP1R cytotox, GLP1R ag, Tb PFK block)
CCOC(=O)C1(CC2CCCCO2)CCN(Cc2nccn2-c2cccc(C)c2)CC1 (stereo not given)	GLP1R inv ag 10µM
Cc1cc(C)c(C)c(S(=O)(=O)N2CCSCC2)c1C	GLP1R inv ag 10µM
O=C(NCc1ccccc1)C(c1ccccc1)n1c(-c2ccccn2)nc2ccccc21 (stereo not given)	GLP1R inv ag 7.9µM (no result: PGK inhibitor, GLP1R ag, Tb PFK block, Pin1 inhibitor)
COc1ccc(CN(C(=S)Nc2ccccc2)C2CC(=O)N(c3ccc(Cl)cc3)C2=O)cc1 (stereo not given)	GLP1R inv ag inconclusive, GLP1R cytotox inconclusive
COc1cc(C2CC(=O)N(Cc3ccc(F)cc3)c3ccccc3S2)cc(OC)c1OC (stereo not given)	GLP1R inv ag 11.2µM (no result: Tb PFK block)
NC(=S)n1[nH]c(-c2ccc([N+](=O)[O-])cc2)c(N=Nc2ccc(Cl)cc2)c1=O	GLP1R inv ag 10µM, GLP1R cytotox inconclusive, Pin1 inhibitor inconclusive
Clc1ccc2[nH]c3c(c2c1)CNCC3	GLP1R inv ag 10µM
CCC1CN(C(=O)NCc2ccc(F)cc2)c2cc(Cl)ccc2O1 (stereo not given)	GLP1R inv ag 10µM
COC(=O)c1ccc(NC(=O)CN(Cc2ccccc2)S(=O)(=O)c2ccc(C)cc2)cc1	GLP1R inv ag 10µM (no result: GLP1R ag, Tb PFK block)
O=[S+]([O-])(c1ccc2c(c1)OCCO2)N1CCN([S+](=O)([O-])c2c(O)cc(F)cc2F)CC1	none (no result: PGK inhibitor, GLP1R inv ag, GLP1R cytotox, GLP1R ag, Tb PFK block)
O=C(Cc1ccc(Cl)cc1)NCCc1ccc(F)cc1	GLP1R inv ag inconclusive (no result: Tb PFK block)
c1cc2c(cc1C1=NNC(=NC3CC3)SC1)OCCO2	PGK inhibitor 13µM, GLP1R inv ag inconclusive, GLP1R cytotox inconclusive, Tb PFK block inconclusive
COc1ccc(OC)c(NC(=O)CSC2=Nc3ccccc3C3=NC(CC(=O)NCc4ccco4)C(=O)N23)c1 (stereo not given)	GLP1R inv ag 11µM (no result: GLP1R ag, Tb PFK block)
Fc1ccccc1N1CCN(c2cnc3ccccc3n2)CC1	GLP1R inv ag 10µM (no result: Tb PFK block)
CCc1cccc(NC(=O)c2sc3nc[nH]c(=O)c3c2C)c1	none (no result: GLP1R ag, Tb PFK block)
CCOC(=O)C1=CN(Cc2cccc(F)c2)S(=O)(=O)NC1c1ccc(Br)cc1F (stereo not given)	GLP1R inv ag 10µM
O=c1cc(-c2ccc(O)cc2)oc2c(O)c(O)c(O)c(O)c12	PGK inhibitor 4.47µM, Pin1 inhibitor inconclusive
NCCCC[C@H]1NC(=O)[C@H](CCC(=O)O)NC(=O)c2cc([N+](=O)[O-])cc(I)c2OCC[C@@H](C(N)=O)NC1=O	PGK inhibitor inconclusive, Pin1 inhibitor 14µM
CCOc1cc(CNC(=O)CSc2n[nH]c(-c3ccccc3)n2)cc(OCC)c1OCC	none (no result: GLP1R ag, Tb PFK block)
Cc1c(NP(=O)(c2ccc(Br)cc2)c2ccc(Br)cc2)c(=O)n(-c2ccccc2)n1C	GLP1R inv ag 11µM
O=S(=O)(c1cccc(C(F)(F)F)c1)N1CCC(c2cc(-c3cccc4ccccc34)n[nH]2)CC1	GLP1R inv ag 8.9µM
O=C(O)c1ccc(N/N=C/c2ccc(OC(=O)c3ccccc3Cl)cc2)cc1	GLP1R inv ag 7.1µM, Pin1 inhibitor inconclusive
O=C(CSC1=Nc2ccccc2C2=NC(CCC(=O)NC3CCCCC3)C(=O)N12)Nc1cccc(C(F)(F)F)c1 (stereo not given)	none (no result: GLP1R ag, Tb PFK block)
C=C[C@@]1(C)CC(=O)[C@]2(O)[C@@]3(C)[C@@H](O)CCC(C)(C)[C@@H]3[C@H](OC(C)=O)[C@H](O)[C@@]2(C)O1	GLP1R ag 7.9µM (no result: Tb PFK block)
COc1ccc(-c2[nH]c3ccccc3c2SCCN)cc1	GLP1R inv ag 2µM, GLP1R cytotox inconclusive
O=C(/C=C/c1ccco1)Nc1cccc(S(=O)(=O)N2CCOCC2)c1	none
NC(=O)Nc1cccc2ccccc12	none
CCOC(=O)[C@H](CCc1ccccc1)NC(C)C(=O)N1CC2(CC1C(=O)O)SCCS2 (stereo not given in full)	none (no result: PGK inhibitor, GLP1R inv ag, GLP1R cytotox, Tb PFK block, Pin1 inhibitor)
CC[n+]1c(-c2ccc(C)cc2)csc1Nc1c(C)n(C)n(-c2ccccc2)c1=O	GLP1R inv ag 8.9µM
O=C(O)CN=C(NS(=O)(=O)c1ccc(Cl)cc1)c1ccc(F)cc1	none
CCN(CC)C(=O)c1ccc2nc3ccccc3nc2c1	none
O=C1CC(N(Cc2cccs2)C(=O)Nc2ccccc2)C(=O)N1c1ccc(Cl)cc1 (stereo not given)	GLP1R inv ag 8.91µM
Cc1ccc(NS(=O)(=O)c2ccc3c(c2)N(C)CCO3)cc1C	none (no result: PGK inhibitor, GLP1R inv ag, GLP1R cytotox, GLP1R ag, Tb PFK block)
Cc1cc(O)c(Sc2ncn[nH]2)cc1NS(=O)(=O)c1ccc(Cl)cc1	none

Bioassay records: PubChem BioAssay, National Center for Advancing Translational Sciences (NCATS)
